# Data reported in the supplement of paper PMC12494721.
# Where a name gives a salt, the structure may show the parent alone.
# Columns and labels:
# Conditions in all cases: incubation time: 27 h, anaerobic, 37 °C;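 for the amine columns active = adjusted P below 0.05 in both replicates with a change the same way and a mean fold change under 0.8 or over 1.25; inactive = the rest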
# [1] = system: Clostridium sporogenes DSM 1664; assay: growth (OD595) fold change vs plate DMSO controls (fold change (ratio)); higher = more growth
# Method in brief: (§1)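 Growth is the fold change relative to the median of plate DMSO controls. Readings came from anaerobic mGAM cultures in 96-well plates grown for 27 h at 37 °C and read at 595 nm. They were blank-subtracted, corrected for compound background with 20 µM compound solutions in water, and converted to OD with a calibration factor of 5. Values are means of 2 biological replicates, and fold changes above 1.5 were set to NA.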
# [2] = system: Escherichia coli IAI1; assay: as above
# Method in brief: as §1
# [3] = system: Klebsiella aerogenes DSM 30053; assay: as above
# Method in brief: as §1
# [4] = system: Ruminococcus gnavus DSM 108212; assay: as above
# Method in brief: as §1
# [5] = system: Klebsiella aerogenes DSM 30053; assay: fold change of Histamine concentration vs plate DMSO controls (fold change (ratio)); higher = more amine produced, active = hit call of the paper (significant change in both replicates, either direction)
# Method in brief: (§2)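 In 80 µL wells, cultures of four gut bacterial strains in mGAM started at OD 0.1 before a 1:1 dilution and grew anaerobically at 37 °C for 27 h. Compounds were added to 20 µM final, except sweeteners at 50 µM final. After extraction of whole cultures with cold acetonitrile/methanol plus 0.1% formic acid and centrifugation, amines were measured by LC–triple-quadrupole MS in dynamic MRM mode against external calibration curves, with within-batch drift correction. Values give fold change over DMSO controls on the same plate, averaged across 2 biological replicates.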
# [6] = system: Clostridium sporogenes DSM 1664; assay: fold change of Tryptamine concentration vs plate DMSO controls (fold change (ratio)); higher = more amine produced, active = hit call of the paper (significant change in both replicates, either direction)
# Method in brief: as §2
# [7] = system: Ruminococcus gnavus DSM 108212; assay: as above
# Method in brief: as §2
# [8] = system: Escherichia coli IAI1; assay: fold change of Putrescine concentration vs plate DMSO controls (fold change (ratio)); higher = more amine produced, active = hit call of the paper (significant change in both replicates, either direction)
# Method in brief: as §2
# [9] = system: Klebsiella aerogenes DSM 30053; assay: as above
# Method in brief: as §2
# [10] = system: Escherichia coli IAI1; assay: fold change of Cadaverine concentration vs plate DMSO controls (fold change (ratio)); higher = more amine produced, active = hit call of the paper (significant change in both replicates, either direction)
# Method in brief: as §2
# [11] = system: Klebsiella aerogenes DSM 30053; assay: as above
# Method in brief: as §2
# [12] = system: Ruminococcus gnavus DSM 108212; assay: fold change of 2-Phenylethylamine concentration vs plate DMSO controls (fold change (ratio)); higher = more amine produced, active = hit call of the paper (significant change in both replicates, either direction)
# Method in brief: as §2
SMILES,growth [1],growth [2],growth [3],growth [4],fold change of Histamine concentration [5],fold change of Tryptamine concentration [6],fold change of Tryptamine concentration [7],fold change of Putrescine concentration [8],fold change of Putrescine concentration [9],fold change of Cadaverine concentration [10],fold change of Cadaverine concentration [11],fold change of 2-Phenylethylamine concentration [12]
Cc1ccc(Cl)c(Nc2ccccc2C(=O)O)c1Cl [Meclofenamic acid sodium salt monohydrate] (20 µM),1.01,0.972,1.16,1.12,0.916 (inactive),0.879 (inactive),0.959 (inactive),0.999 (inactive),0.977 (inactive),1.03 (inactive),1.03 (inactive),0.911 (inactive)
OCC1(O)OC[C@@H](O)[C@@H](O)[C@H]1O (some centres undefined) [Psicose] (50 µM),1.08,1.01,1.03,1.03,1.03 (inactive),0.991 (inactive),0.992 (inactive),1.04 (inactive),1.04 (inactive),0.967 (inactive),1.01 (inactive),0.942 (inactive)
C=C1c2c(Cl)ccc(O)c2C(O)=C2C(=O)[C@]3(O)C(O)=C(C(N)=O)C(=O)[C@@H](N(C)C)[C@@H]3[C@@H](O)[C@H]12.O=C(O)c1cc(S(=O)(=O)O)ccc1O [Meclocycline sulfosalicylate] (20 µM),0.0138,0.000715,0.0719,0.113,0.0573 (active),0.0133 (active),0.0772 (active),0.14 (active),0.444 (active),0.447 (active),0.514 (active),0.11 (active)
CCOc1ccccc1OCC1CNCCO1 (centres undefined) [Viloxazine hydrochloride] (20 µM),0.836,0.991,0.986,0.675,0.986 (inactive),1.03 (inactive),0.572 (active),1.06 (inactive),1 (inactive),0.971 (inactive),0.992 (inactive),0.696 (active)
CN[C@@H]1[C@H](O[C@H]2[C@H](O[C@H]3[C@H](O)[C@@H](O)[C@H](N=C(N)N)[C@@H](O)[C@@H]3N=C(N)N)O[C@@H](C)[C@]2(O)C=O)O[C@@H](CO)[C@H](O)[C@H]1O [Streptomycin sulfate] (20 µM),0.95,0.989,0.957,1.15,0.988 (inactive),1.12 (inactive),1.02 (inactive),0.983 (inactive),1 (inactive),1.03 (inactive),0.977 (inactive),0.994 (inactive)
CC(=O)OCC(=O)[C@@]1(O)CC[C@H]2[C@@H]3CCC4=CC(=O)C=C[C@]4(C)[C@@]3(F)[C@@H](O)C[C@@]21C [Isoflupredone acetate] (20 µM),0.985,1.02,0.983,1,1.09 (inactive),1.03 (inactive),1.1 (inactive),1 (inactive),1.03 (inactive),0.988 (inactive),1.11 (inactive),1.22 (inactive)
Cn1c([N+](=O)[O-])cnc1COC(N)=O [Ronidazole] (20 µM),0.00699,1.05,0.963,0.0625,0.617 (active),0.0193 (active),0.0355 (active),0.99 (inactive),0.97 (inactive),1.17 (inactive),1.03 (inactive),0.0387 (active)
Cc1nc2n(c(=O)c1CCN1CCC(c3noc4cc(F)ccc34)CC1)CCCC2 [Risperidone] (20 µM),1,1,1,1.02,1.04 (inactive),0.962 (inactive),0.931 (inactive),1.33 (inactive),1.05 (inactive),0.952 (inactive),1.01 (inactive),0.878 (inactive)
CC(Cc1cccc(C(F)(F)F)c1)NCCOC(=O)c1ccccc1 (centres undefined) [Benfluorex] (20 µM),1.08,0.988,0.966,0.795,1.02 (inactive),0.988 (inactive),0.786 (active),1.06 (inactive),1 (inactive),0.975 (inactive),0.99 (inactive),0.797 (inactive)
CC1Cc2ccccc2N1NC(=O)c1ccc(Cl)c(S(N)(=O)=O)c1 (centres undefined) [Indapamide] (20 µM),1.04,1.02,0.929,0.659,1 (inactive),1.01 (inactive),1.01 (inactive),1 (inactive),1 (inactive),0.977 (inactive),1 (inactive),1.03 (inactive)
CCN(CC)CCNC(=O)c1cc(Cl)c(N)cc1OC [Metoclopramide monohydrochloride] (20 µM),1.08,1.01,1,1.13,1.03 (inactive),0.988 (inactive),1.02 (inactive),0.875 (inactive),1.03 (inactive),0.826 (inactive),0.998 (inactive),1 (inactive)
CCCCN(CCCC)CCC(O)c1cc2c(Cl)cc(Cl)cc2c2cc(C(F)(F)F)ccc12 (centres undefined) [Halofantrine hydrochloride] (20 µM),1.1,1.23,1.03,1.16,0.895 (inactive),1.01 (inactive),0.756 (active),1.17 (inactive),0.964 (inactive),0.955 (inactive),1.01 (inactive),0.92 (inactive)
